Compounds without any hit were thinned out: in the full panel of roughly 83,000, 20% have a hit.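 The endpoint reported here, percent growth, reads 100 for growth as untreated, 0 for no net growth and -100 for all cells dead.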 Activity calls are given as the source filed them. How the source made its calls: active means growth percent below 10; inactive means the rest.
What was measured:
Assay in all cases: NCI-60 one-dose screen, 48 h (100 = growth as untreated, 0 = no growth, -100 = all killed)
Conditions in all cases: 10 µM unless noted
[1] = system: SK-MEL-2 melanoma
[2] = system: EKVX NSCLC
[3] = system: SN12C renal
[4] = system: UO-31 renal
[5] = system: TK-10 renal
[6] = system: ACHN renal
[7] = system: CAKI-1 renal
[8] = system: CCRF-CEM leukemia
[9] = system: MOLT-4 leukemia
[10] = system: A498 renal

Measured: growth

O=[N+]([O-])c1cccc(/C=C/c2ccccn2)c1
inactive: [1] 117% | [2] 74.3% | [3] 84.3% | [4] 69.4% | [5] 104% | [6] 72.1% | [7] 52.3% | [8] 65.5% | [9] 75.2%

CN(C)c1ccc(-c2cc(-c3ccc(Nc4nc(Nc5ccccc5)nc(Nc5ccc(Cl)cc5)n4)cc3)nc(N)n2)cc1
active: [8] 5.11% | [9] -4.17%
inactive: [1] 47.2% | [2] 33.3% | [3] 50% | [4] 39% | [5] 74.6% | [6] 46.3% | [7] 39.5%

CNCCNc1nc2ccccc2c2c(=O)c3cc(F)ccc3oc12
inactive: [1] 100% | [2] 71.9% | [3] 46.9% | [4] 37.7% | [5] 80.2% | [6] 24% | [7] 45% | [8] 52.4% | [9] 10.7%

CC(=O)Nc1ccc(C(=O)/C=C/c2ccccc2)cc1
inactive: [1] 78.2% | [2] 95.2% | [3] 77.2% | [4] 51.8% | [5] 82.1% | [6] 94.6% | [7] 88.2% | [10] 74% | [8] 95.1% | [9] 81.6%

N#Cc1c(N)n2c(nc1=Nc1ccc([N+](=O)[O-])cc1)sc1cc(Cl)ccc12
inactive: [1] 99.4% | [2] 84.3% | [3] 89.4% | [4] 75.2% | [5] 148% | [6] 90.7% | [7] 85.2% | [10] 102% | [8] 83.6% | [9] 93.4%

O=c1[nH]c(=O)n(C2CC(O)C(CO)O2)cc1CO (stereo not drawn)
inactive: [1] 53.5% | [2] 98.8% | [3] 76.2% | [4] 102% | [5] 90.5% | [6] 101% | [7] 86.3% | [8] 79.8% | [9] 87.7%

O=c1cc(-c2ccc(OCc3ccccc3)cc2)oc2c(I)c(OCc3ccccc3)cc(OCc3ccccc3)c12
inactive: [1] 113% | [2] 109% | [3] 101% | [4] 80% | [5] 96.5% | [6] 98.5% | [7] 84.2% | [8] 97.8% | [9] 113%

N=C(N)c1ccc(-c2ccc(-c3ccc(Cl)cc3Cl)o2)cc1
inactive: [1] 105% | [2] 58.5% | [5] 30.5% | [7] 17.3%
active: [3] -78.3% | [4] -83.8% | [6] -89% | [8] 0.678% | [9] -29.2%

COC1(CC[C@@H](C)COC2OC(CO)C(O)C(O)C2O)O[C@H]2C[C@H]3[C@@H]4CC=C5C[C@@H](OC6OC(CO)C(OC7OC(C)C(O)C(O)C7O)C(O)C6OC6OC(C)C(O)C(O)C6O)CC[C@]5(C)[C@H]4CC[C@]3(C)[C@H]2[C@@H]1C (stereo partly drawn)
active: [1] -71% | [2] 4.85% | [3] -64.7% | [4] -65.4% | [5] -60.4% | [6] -87.4% | [7] -76.5% | [8] -95.2% | [9] -99.1%

COc1ccc(-c2cc(-c3ccc(Nc4nc(Nc5ccccc5)nc(Nc5ccc(Cl)cc5)n4)cc3)nc(N)n2)cc1
inactive: [1] 70.7% | [2] 58.8% | [3] 75% | [4] 69% | [5] 98% | [6] 74.6% | [7] 75.8% | [8] 27.1% | [9] 28.6%

CN(C)CN1CCN(c2ccc3nc(-c4ccc5nc(-c6ccc(C(F)(F)F)cc6)[nH]c5c4)[nH]c3c2)CC1
inactive: [1] 52% | [2] 79% | [3] 64.4% | [4] 131% | [5] 130% | [6] 79.3% | [7] 73.6% | [8] 38.6% | [9] 44.2%

CCn1c(Sc2nnc(Nc3ccccc3)s2)nc2c1c(=O)n(C)c(=O)n2C
inactive: [1] 130% | [2] 86.5% | [3] 96.4% | [4] 73% | [5] 146% | [6] 91% | [7] 93.9% | [8] 117% | [9] 110%

O=C(NCCOCCOCCNc1cccc2c1C(=O)N(C1CCCNC1=O)C2=O)c1cc2c(o1)C(=O)c1ccccc1C2=O (stereo not drawn)
active: [1] -13.6% | [3] -74.3% | [4] -19.8% | [5] 8.39% | [7] -10.1% | [9] 8.89%
inactive: [2] 17.7% | [6] 14% | [8] 14.9%

COC(=O)[C@]12CC[C@@H](C)[C@H](C)[C@@H]1C1=CC[C@@H]3[C@@]4(C)C(C=O)=C[C@@](C)(CO)C4=CC[C@@]3(C)[C@]1(C)CC2
active: [9] 8.61%
inactive: [1] 52.4% | [2] 34.4% | [3] 37.6% | [4] 27.8% | [5] 54.4% | [6] 17.1% | [7] 42.8% | [8] 18.7%

O=C(CCl)N1c2cccc3cccc(c23)N(C(=O)CCl)C1c1cn(-c2ccccc2)nc1-c1cccc([N+](=O)[O-])c1
active: [8] 8.63%
inactive: [1] 111% | [2] 102% | [3] 93.5% | [4] 66.9% | [5] 104% | [6] 76.7% | [7] 92.5% | [9] 34.7%

Cc1c(Cl)cccc1NS(=O)(=O)c1ccccc1
inactive: [1] 132% | [2] 114% | [3] 103% | [4] 90.4% | [5] 104% | [6] 98.4% | [7] 116% | [8] 124% | [9] 102%

COc1ccccc1NC(=O)Nc1ccc(-c2nc3ccccc3o2)cc1
inactive: [1] 130% | [2] 92.8% | [3] 98.7% | [4] 94.5% | [5] 118% | [6] 95.4% | [7] 103% | [8] 101% | [9] 75.1%

O=C1Nc2ccc(Cl)cc2/C1=N/N=C/c1c[nH]c2ccccc12
inactive: [1] 66.3% | [2] 22.6% | [3] 80.5% | [4] 40.9% | [5] 75.8% | [6] 49.8% | [7] 28.9% | [8] 85.7% | [9] 92.1%

COc1cc(-c2ccc(-c3ccc(C(=N)N)nc3)s2)cc(OC)c1OC
inactive: [1] 89.3% | [2] 89.9% | [3] 66.6% | [4] 70.5% | [5] 102% | [6] 47.1% | [7] 95.9% | [8] 10.9% | [9] 23.8%

Cc1cc(-c2noc(C(F)(F)F)n2)ccc1N1CCN(c2cc(C(=O)N(C)C)no2)CC1
inactive: [1] 73% | [2] 49.5% | [3] 83% | [4] 62.7% | [5] 81.2% | [6] 63.9% | [7] 67.7% | [8] 65.3% | [9] 71.5%

CCCCN1CCN(c2ccc3nc(-c4ccc5nc(-c6ccc(OCC)c(OCC)c6)[nH]c5c4)[nH]c3c2)CC1
active: [8] -0.368% | [9] -0.133%
inactive: [1] 13.1% | [2] 24.6% | [3] 18.8% | [4] 74.4% | [5] 57% | [6] 12.7% | [7] 27.7%

CCCCN1CCN(c2ccc3nc(-c4ccc5nc(-c6cc(OC)c(OC)c(OC)c6)[nH]c5c4)[nH]c3c2)CC1
inactive: [1] 83.8% | [2] 106% | [3] 80.2% | [4] 79.8% | [5] 131% | [6] 86.8% | [7] 87.9% | [8] 25.1% | [9] 47%

COc1ccc(C(=O)/C=C/C23c4ccccc4C(c4ccccc42)C2C(=O)NC(=O)C23)cc1 (stereo not drawn)
inactive: [1] 103% | [2] 87.5% | [3] 86.9% | [4] 72.6% | [5] 114% | [6] 95.4% | [7] 90.7% | [8] 89.8% | [9] 87.3%

N#C/C=C(\c1ccc([N+](=O)[O-])cc1)n1nnc2cc(Cl)c(Cl)cc21
inactive: [1] 65.8% | [2] 38.6% | [7] 40.9% | [9] 22.4%
active: [3] -20.1% | [4] -70.9% | [5] -16.2% | [6] -85% | [8] 9.49%

O=C(/C=C/C12c3ccccc3C(c3ccccc31)C1C(=O)NC(=O)C12)c1ccccc1 (stereo not drawn)
inactive: [1] 30.9% | [2] 21% | [3] 18.8% | [4] 39.7% | [5] 44.3% | [6] 32.7% | [7] 45.2% | [8] 12.6% | [9] 16.6%

O=C(c1ccccc1)c1ccc(N2C(=O)C3C4c5ccccc5C(/C=C/C(=O)c5ccccn5)(c5ccccc54)C3C2=O)cc1 (stereo not drawn)
inactive: [1] 74.7% | [2] 27.9% | [3] 11.3% | [5] 20.1% | [7] 49.3% | [8] 11.1% | [9] 16%
active: [4] -37.4% | [6] -25.4%

O=C(CC12CC3CC(CC(C3)C1)C2)NCCOCCOCCNC(=O)c1cc2c(o1)C(=O)c1ccccc1C2=O
inactive: [8] 12.6%
active: [1] -42% | [2] -66.4% | [3] -96.3% | [4] -60.1% | [5] -27.1% | [6] -74% | [7] -65.8% | [9] -4.92%

COc1cc(/C=C/C(=O)c2ccc(Nc3nc(Nc4ccccc4)nc(Nc4ccc(Cl)cc4)n3)cc2)cc(OC)c1OC
inactive: [1] 82% | [2] 52.8% | [3] 69% | [4] 50.6% | [5] 74.7% | [6] 66.1% | [7] 66.4% | [8] 18.5% | [9] 25.5%

O=C(NCCN1CCC(O)CC1)c1cc2c(o1)C(=O)c1ccccc1C2=O
active: [1] -66.1% | [2] -76.8% | [3] -88.1% | [4] -98.9% | [5] -91.8% | [6] -89.2% | [7] -97.1% | [8] 2.16% | [9] -4.13%

— PubChem BioAssay (NCI)
